Apoferritin bind = candidate novel general anesthetic via apoferritin binding. apoferritin/1-aminoanthracene competitive binding, fluorescence. P02791. Potency, µM (doses to about 77.5 µM), actives largely listed as inhibitors. hit rate 0.074% among 350,000; also: nearly all actives have a fitted effect of over 20% in size
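Concentration-response curves derived by four-parameter Hill fitting of normalized fluorescence, where compounds displaced 1-AMA from 10 uM horse apoferritin following a brief 10 min room-temperature incubation; propofol titration acted as positive control.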
CBFb RUNX1 block = CBF-beta/RUNX1 interaction disruption | Q01196+Q13951 | AlphaScreen CBFb-His/RUNX1-biotin binding, biochemical | Potency, µM (series often up to 59.8 µM), actives largely listed as inhibitors | 230,000 tested, under 10 active | AID 1477
Target sequence (Q01196 whole entry, looked up): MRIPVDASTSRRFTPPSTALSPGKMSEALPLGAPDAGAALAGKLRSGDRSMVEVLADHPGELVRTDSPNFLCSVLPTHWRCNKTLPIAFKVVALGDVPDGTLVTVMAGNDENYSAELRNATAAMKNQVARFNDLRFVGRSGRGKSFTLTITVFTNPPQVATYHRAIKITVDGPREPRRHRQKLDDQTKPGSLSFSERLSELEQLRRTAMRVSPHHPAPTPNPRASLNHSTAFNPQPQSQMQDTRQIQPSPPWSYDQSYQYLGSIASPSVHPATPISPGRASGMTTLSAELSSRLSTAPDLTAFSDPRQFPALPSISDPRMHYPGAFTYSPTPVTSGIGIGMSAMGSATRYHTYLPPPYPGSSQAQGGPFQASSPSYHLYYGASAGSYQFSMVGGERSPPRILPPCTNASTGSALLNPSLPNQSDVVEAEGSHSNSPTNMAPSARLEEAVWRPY
Target sequence (Q13951 whole entry, looked up): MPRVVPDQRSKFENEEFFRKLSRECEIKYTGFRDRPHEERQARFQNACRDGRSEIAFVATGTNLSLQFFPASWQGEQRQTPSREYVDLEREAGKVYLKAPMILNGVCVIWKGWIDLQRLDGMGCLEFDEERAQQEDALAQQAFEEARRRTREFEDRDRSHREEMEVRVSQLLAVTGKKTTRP
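Proteins preincubated together for 20 min at RT before compound addition; 15 min later, nickel and streptavidin beads were added and left 90 min prior to AlphaScreen measurement.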
TRPV1 potentiator = enhances activation of the human vanilloid receptor TRPV1 | AID 540277 | hit rate 0.02% among 320,000 | potentiation, % at 8.33 µM | TRPV1-expressing cells, Fluo-8 calcium influx, capsaicin EC20 potentiation; in the data active = potentiation above about 80%; inconclusive = between about 30% and that limit
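Fluo-8 calcium influx in TRPV1-expressing cells, kinetic read (ex 480/em 520 nm). Compound added and read 3 min for agonist activity, followed by capsaicin at EC20 final and 2 min further read for enhancement.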
TRPV1 agonist = human TRPV1 agonism | Q8NER1 | TRPV1-expressing cells, Fluo-8 calcium influx, agonist mode | activation, % at 8.33 µM | hit rate 0.19% among 320,000; in the data active = activation above about 80%; inconclusive = between about 30% and that limit
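Cells expressing TRPV1 were dye-loaded with Fluo-8 and read kinetically: 10 s baseline, 3 min after compound (agonist portion), then 2 min after EC20 capsaicin (allosteric enhancer portion). Calcium-bound dye fluorescence at 480/520 nm.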
A-T KAP1 phos = potential ataxia-telangiectasia treatment; F2112 A-T fibroblasts, KAP-1 phosphorylation AlphaLISA; neocarzinostatin DNA damage 30 min before lysis; Potency, µM (series often up to 57.5 µM), hits mostly activators; hit rate 0.19% among 320,000; AID 485349; also: nearly all actives have a fitted effect of over 45% in size
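hTERT-immortalized A-T patient fibroblasts (F2112), 500 cells/well in OPTI-MEM, 1% FBS, got compounds for 60 min, then NCS for 30 min at 37C. Lysates were then assayed for phospho-KAP-1 by AlphaLISA (anti-pKAP1 donor, anti-KAP1 acceptor beads), 6 hr at 25C.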
Numbers stand for hits; n = inactive; u = inconclusive; x = not tested or not shown; [ ] = remark or other dose. Rows were chosen to be rich in hits. Some 0.39% of all compounds tested hit in one or more screens of this group. Unless noted, calls follow the shape of the dose curve; as a rule, active = well fitted curve in the direction sought with a large enough effect; inconclusive = small, poorly fitted or top-dose-only effect, or another doubt; inactive = no such curve, though single readings can be large; an effect the other way counts as inactive or inconclusive.

SMILES	Apoferritin bind	CBFb RUNX1 block	TRPV1 potentiator	TRPV1 agonist	A-T KAP1 phos
CNC(=O)[C@H]1O[C@@H](n2cnc3c(N)ncnc32)[C@H](O)[C@H]1O	x	n	x	x	x
COc1ccc(CNC(=O)C(C)c2ccc([N+](=O)[O-])cc2)cc1 (stereo not drawn)	n	n	n	80	n
CCOc1ccccc1-c1nnc2n1N=C(c1cc(OC)ccc1OC)CS2	n	n	x	x	x
COc1ccc2c(c1)O[C@H](c1ccc3c(c1)OCO3)[C@@H](OC(=O)Nc1ccc(OC(F)F)cc1)C2=O	x	n	x	x	x
CCN1C(=O)[C@@H]2[C@H](C1=O)[C@@H]1C(=O)Nc3ccccc3C(=O)N1[C@@H]2c1ccc(Br)cc1	x	x	106	n	n
O=C(CCc1ccccc1)N1CCCC(Nc2ccc(F)cc2)C1 (stereo not drawn)	n	x	n	87.4	n
CC(C)c1ccc(NC2CCCN(C(=O)c3ccnc(Cl)c3)C2)cc1 (stereo not drawn)	n	x	n	90.9	n
CNC(=O)Nc1ccc(C2SCCS2)cc1	n	n	n	n	n
CCOCc1c(C(=O)Nc2ccc(OC)nc2)oc2ccccc12	n	x	n	90.4	n
CCn1nc(C)c(CNC(=O)c2cc(COc3ccc(F)cc3Cl)on2)c1C	n	n	n	n	1.6µM
CN1C(=O)[C@@H]2[C@H](C1=O)[C@@H]1C(=O)Nc3ccccc3C(=O)N1[C@@H]2c1ccc(Br)cc1	x	x	n	n	n
CC(C)c1ccc(NC2CCCN(C(=O)c3cc(C(C)C)[nH]n3)C2)cc1 (stereo not drawn)	n	x	n	n	n
COC(=O)c1ccc(C(=O)N2CCCC(Nc3ccc(C(C)C)cc3)C2)nc1 (stereo not drawn)	n	x	n	82.8	n
C=C(C)c1cccc(C(C)(C)NC(=O)Nc2cccnc2)c1	n	x	u	98	n
COc1cc(NS(=O)(=O)c2ccc([N+](=O)[O-])cc2)c2ncccc2c1	n	u	x	x	x
CCCCC/C=C\C/C=C\C/C=C\C/C=C\CCCC(=O)C(F)(F)F	u	n	x	x	x
Cc1ncsc1CCC(=O)N1CCCC(Nc2ccc(C(C)C)cc2)C1 (stereo not drawn)	n	x	n	83.7	n
CC(=O)c1ccc(C(=O)N2CCCC(Nc3ccc(C(C)C)cc3)C2)s1 (stereo not drawn)	u	x	n	u	n
CCCCCC(O)/C=C/C=C\CCCCCCCC(=O)O (stereo not drawn)	x	n	x	x	x
CC(C)N(C(=O)CO/N=C/c1cccc([N+](=O)[O-])c1)C(C)C	45µM	n	n	n	n
COc1ccc(CNC(=O)Nc2ccc([N+](=O)[O-])cc2)cc1	n	n	x	x	x
CN(C)c1ccc(C(=O)/C=C/c2ccc(Br)cc2)cc1	n	n	n	n	n
O=C(Nc1ccc(C2SCCS2)cc1)c1ccccc1	n	n	n	85.8	n
CC(C)CCNC(=O)Nc1ccc2c(c1)N(C)C(=O)CS2	u	n	n	u	x
Nn1cnnc1SCC(=O)Nc1ccc(C2CCCCC2)cc1	7.1µM	n	n	n	n
SMILES	Apoferritin bind	CBFb RUNX1 block	TRPV1 potentiator	TRPV1 agonist	A-T KAP1 phos
O=C1c2c(O)cc(O)cc2O[C@H](c2ccc(O)c(O)c2)C1O (stereo partly drawn)	n	n	x	x	x
C[C@H](NC(=O)[C@@H](N)Cc1ccc(O)cc1)C(=O)NCC(=O)N[C@H]1CSSC[C@@H](C(=O)O)NC(=O)[C@H](CO)NC(=O)[C@H]([C@@H](C)O)NC(=O)[C@H](Cc2ccccc2)NC(=O)[C@H]([C@@H](C)O)NC(=O)[C@H](CCCCN)NC(=O)[C@@H](Cc2c[nH]c3ccccc23)NC(=O)[C@H](Cc2ccccc2)NC(=O)[C@H](Cc2ccccc2)NC(=O)[C@H](CC(N)=O)NC(=O)[C@H](CCCCN)NC1=O	n	n	x	x	x
CN1CCc2cc(O)c(O)cc2C1Cc1ccc(O)c(O)c1 (stereo not drawn)	n	n	x	x	x
CC1CCCN(c2ccc(C(=O)Nc3cccnc3)cc2[N+](=O)[O-])C1 (stereo not drawn)	u	n	n	87.3	n
CC(=O)/C=C/c1ccccc1Oc1c(F)c(F)nc(F)c1F	n	x	n	n	31.6µM
O=c1c2[nH]c3ccc(Cl)cc3c2ncn1CCN1CCCCC1	n	n	x	x	28µM

Screens from PubChem.
